Compound activity (PubChem BioAssay)
This is a sample that favours compounds with a hit; in the whole collection about 3.8% have one here.
esBAF inh: inhibitors of esBAF chromatin remodeling in mouse ES cells. AID 602393. Bmi1-luciferase knock-in reporter, 24 h; 100% = twice the neutral-well signal. hit rate 2% among 350,000. reporter increase, % at 12.5 µM; in the data active means activation above about 40%; inconclusive means no clear call, values can overlap the other calls;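 further: a rise in the Bmi1 reporter signal indicates esBAF inhibition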
MITF TRPM1 HTS: activators of MITF-driven TRPM1 promoter activity in SK-MEL-5 cells; activation, % at 12.5 µM; hit rate 0.75% among 300,000; AID 588334; SK-MEL-5 TRPM1-promoter luciferase, 24 h; % of positive control, neutral wells = 0;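 active means mean activation of at least 80% with every replicate also reaching 80%; inconclusive means mean reaches 80% but some replicate falls short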
HSF1 inh: HSF1 inhibition. NIH3T3-HGL HSE-luciferase, MG132-induced, luminescence 8 h; stronger effect = lower value. activity change, negative = inhibition, % at 7.5 µM (by protocol). hit rate 0.77% among 300,000;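 active means more than half of replicate wells show activity change below -50%, luminescence cut by over half; inconclusive means some wells, but at most half, below -50%; inactive means no replicate well below -50%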;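 further: luciferase reports HSF-1 transcriptional activity via heat shock element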
HSF1 activator: increases HSF-1 driven luciferase reporter signal | NIH3T3-HGL HSF-1 luciferase reporter, MG132, 8 h; 100% = twice DMSO control signal | activation, % at 9 µM | hit rate 1.7% among 300,000 | AID 504408;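 active means mean replicate activation of at least 50% with a set share of replicates each reaching 50%; inconclusive means only one of those two conditions met; inactive means mean below 50% and too few replicates reaching it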
Wnt bcat act: activates Wnt/beta-catenin signaling in a reporter cell assay. AID 743398. activation, % at 9.35 µM. activator, plate reader. hit rate 1.2% among 300,000; in the data active means activation above about 30%, passing the limit was not always enough; inconclusive means no clear call, values can overlap the other calls
Numbers stand for hits; - = inactive; ? = inconclusive; . = no result given.

SMILES	esBAF inh	MITF TRPM1 HTS	HSF1 inh	HSF1 activator	Wnt bcat act
Cc1nc(SCCc2ccccc2)[nH]c(=O)c1C	50	-	-	-	.
O=C(c1ccc2nc[nH]c2c1)N1CCN(c2cccc(C(F)(F)F)c2)CC1	.	-	-	-	-
COc1cc(NC(=O)c2ccc3nsnc3c2)cc(OC)c1OC	-	-	-	-	-
O=C(COc1ccc2ccccc2c1)N1CCN(c2ccccc2)CC1	-	-	-	-	-
COc1ccc(-c2ccc3oc(-c4ccsc4)cc(=O)c3c2)cc1F	45	-	.	.	-
CCCC(=O)Nc1ccc2c(c1)C(=O)N(C)[C@H]1CC[C@@H](CC(=O)NC3CCCC3)O[C@@H]1CO2	-	.	.	.	.
CC(C)NC(=O)N(C)C[C@@H]1OCCCC[C@H](C)Oc2ccc(NC(=O)c3ccncc3)cc2C(=O)N([C@H](C)CO)C[C@@H]1C	-	.	.	.	.
CS(=O)(=O)N1[C@@H]2c3ccc(-c4ccccc4)c(=O)n3C[C@@H]2[C@@H](CO)[C@@H]1C(=O)NC1CCC1	-	.	.	.	.
COCC(=O)Nc1ccc2c(c1)OC[C@@H](C)N(C(=O)NC(C)C)C[C@@H](C)[C@H](OC)CN(C)C2=O	-	.	.	.	.
CSC(=S)N/N=C/c1ccc(N(C)C)cc1	.	-	-	?	-
O=C(COC(=O)Cc1ccccc1F)Nc1ccc(SC(F)F)cc1	.	-	-	-	-
Nc1nc(SCc2ccccc2)[nH]c(=O)c1-c1ccccc1	45	-	-	-	-
CO[C@@H]1CN(C)C(=O)c2cc(NS(C)(=O)=O)ccc2OC[C@H](C)N(C(=O)C2CCCC2)C[C@@H]1C	-	.	.	.	.
COc1ccc(NC(=O)Nc2ccc3c(c2)C(=O)N([C@@H](C)CO)C[C@H](C)[C@@H](CN(C)C(=O)Nc2ccc(F)cc2)OCCCC[C@H](C)O3)cc1	-	.	.	.	.
CCN1C(=S)SC(=O)C1=C1C=C(C)N(Cc2ccco2)C(C)=C1	72	-	-54	-	-
CN(C)S(=O)(=O)c1ccc(C(=O)NCCSc2ccccc2)cc1	53	-	-	-	.
NS(=O)(=O)c1ccc2nc(NC(=O)Nc3ccccc3F)sc2c1	-	-	-	-	43
Cc1ccc(-c2cc(NC(=O)c3ccccc3[N+](=O)[O-])n[nH]2)cc1	-	.	-	-	-
Fc1cccc(/C=N/Nc2nc3ccccc3[nH]2)c1	.	.	-	-	-
Cc1cccc(Nc2nc3ccccc3s2)c1C	.	-	-	125.2	-
Cc1ccsc1/C=N/Nc1nc(Cl)c(Cl)cc1Cl	?	-	-	-	-
Cc1ccc(C2=Nc3ccccc3N=C(C(Cl)Cl)C2)cc1	-	-	-	93	-
c1ccc2nc3c(nc2c1)[nH]c1ccccc13	.	-	-	.	93
O=C(c1ccc2ncsc2c1)N1CCN(c2cccc(C(F)(F)F)c2)CC1	46	-	.	.	-
O=C(CSc1nnc2ccccn12)N1CCc2ccccc21	52.8	-	-	-	34.4
SMILES	esBAF inh	MITF TRPM1 HTS	HSF1 inh	HSF1 activator	Wnt bcat act
CCOc1cc(/C=C2\CCC/C(=C\c3cc(Cl)c(O)c(OCC)c3)C2=O)cc(Cl)c1O	-	-	-	316	-
CCCNC(=O)c1ccc(COc2ccc(Cl)cc2)o1	-	-	-	-	-
COc1ccc(-c2cc(C(=O)NCc3ccco3)c3ccccc3n2)cc1	-	-	-	86	-
COC(=O)CNC(c1ccccc1)c1cc(Br)ccc1N (stereo not drawn)	.	.	-	74	-
Cn1cccc1C(=O)C(=O)Nc1cc(Cl)cc(Cl)c1	49	-	-	-	-
NC(=O)c1ccccc1NC(=O)COc1ccc(Cl)cc1	?	?	-	-	-
O=C(NCC1CC1)[C@@H]1[C@@H](CO)[C@@H]2Cn3c(ccc(-c4cccnc4)c3=O)[C@H]1N2C(=O)C1CCC1	-	.	.	.	.
O=c1[nH]c(CSc2ncn[nH]2)nc2ccccc12	-	-	-	-	-
COc1cccc(NC(=O)C(=O)NCC2CCCN2S(=O)(=O)c2ccccc2)c1 (stereo not drawn)	78.8	157.8	-	56.4	43.4
Cc1ccccc1-c1nc2cc(NC(=O)C3CC3)ccc2o1	63.2	-	-	90.9	-
CO[C@H]1CN(C)C(=O)c2cc(NC(=O)Nc3ccccc3Cl)ccc2OC[C@@H](C)NC[C@H]1C	-	.	.	.	.
CO[C@@H]1CN(C)C(=O)c2cc(NC(C)=O)ccc2OC[C@H](C)N(CCC(F)(F)F)C[C@H]1C	-	.	.	.	.
CCC(c1nnnn1C(C)(C)C)N(Cc1ccco1)Cc1cc2cccc(C)c2[nH]c1=O (stereo not drawn)	-	-	-	66.4	.
CCOC(=O)C1CCCN(C(=O)c2ccc3nc(-c4cccc(OC)c4)oc3c2)C1 (stereo not drawn)	48	-	-	-	-
CC(NO)/C(=N\O)c1cccs1 (stereo not drawn)	-	-	-51	-	-
CC(C)NC(=O)Nc1ccc2c(c1)C(=O)N([C@@H](C)CO)C[C@H](C)[C@H](CN(C)Cc1ccc3c(c1)OCO3)OCCCC[C@H](C)O2	-	.	.	.	.
Cc1cc(C(=O)Nc2cccc([N+](=O)[O-])c2C)cs1	-	-	-	-	-
